Data on eleven compounds can be found in ChEMBL document CHEMBL3988442, “University of Dundee, Small-Polar-MMV Screening Library” (2021).

Set-up in all cases: scale not given: direction of the effect not stated beside the values
Test [1] deals with Protein translocase subunit SecA (Escherichia coli (strain K12)) (UniProt P10408). Kind of test: Assay to Identify E. coli SecA ATPase Inhibitors. Conditions: 30 µM. The test is classed as functional.
Test [2] concerns the target T1, Ubiquitin-activating enzyme e1, putative (Leishmania donovani (strain BPK282A1)) (UniProt E9BSI1).
T1 sequence (whole entry): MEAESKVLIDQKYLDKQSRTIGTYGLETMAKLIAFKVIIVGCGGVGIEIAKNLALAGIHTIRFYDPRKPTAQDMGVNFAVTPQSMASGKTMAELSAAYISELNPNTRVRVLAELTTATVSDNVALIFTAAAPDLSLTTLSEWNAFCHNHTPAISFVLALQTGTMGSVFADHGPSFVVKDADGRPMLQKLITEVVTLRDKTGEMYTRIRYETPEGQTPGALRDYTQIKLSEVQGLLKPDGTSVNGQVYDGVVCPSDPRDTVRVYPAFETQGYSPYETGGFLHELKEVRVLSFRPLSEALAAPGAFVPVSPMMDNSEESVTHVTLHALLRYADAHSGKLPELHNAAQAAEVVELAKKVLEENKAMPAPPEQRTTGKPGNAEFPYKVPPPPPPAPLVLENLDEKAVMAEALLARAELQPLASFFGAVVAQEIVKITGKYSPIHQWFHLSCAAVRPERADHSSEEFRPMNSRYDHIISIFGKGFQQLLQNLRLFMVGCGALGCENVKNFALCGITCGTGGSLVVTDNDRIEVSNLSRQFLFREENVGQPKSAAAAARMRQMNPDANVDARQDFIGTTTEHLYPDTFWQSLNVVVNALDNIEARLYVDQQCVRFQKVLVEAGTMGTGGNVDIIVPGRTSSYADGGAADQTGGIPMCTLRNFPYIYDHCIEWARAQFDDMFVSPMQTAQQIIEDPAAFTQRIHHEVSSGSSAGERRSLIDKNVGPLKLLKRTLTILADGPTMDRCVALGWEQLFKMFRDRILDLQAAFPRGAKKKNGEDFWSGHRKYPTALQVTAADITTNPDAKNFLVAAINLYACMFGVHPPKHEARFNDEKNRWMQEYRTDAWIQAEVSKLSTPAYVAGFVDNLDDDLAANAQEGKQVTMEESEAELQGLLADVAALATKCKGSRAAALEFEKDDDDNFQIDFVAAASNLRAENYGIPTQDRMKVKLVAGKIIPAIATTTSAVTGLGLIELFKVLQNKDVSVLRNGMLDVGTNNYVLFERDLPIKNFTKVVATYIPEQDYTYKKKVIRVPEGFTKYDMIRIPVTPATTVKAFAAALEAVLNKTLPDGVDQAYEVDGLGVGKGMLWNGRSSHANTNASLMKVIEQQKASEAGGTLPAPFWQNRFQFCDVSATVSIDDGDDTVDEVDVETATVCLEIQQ
In words: Leishmania donovani Ubiquitin Activating Enzyme (LdE1). The test is classed as functional. Conditions: 30 µM.

The target of test [3] is AMP-activated protein kinase, AMPK (Homo sapiens) (UniProt P54646+O43741+P54619+Q9UGJ0+Q9Y478+Q13131+Q9UGI9). Kind of test: AMP-dependent Kinase enzyme assay. An in vitro enzyme assay that detects ADP turnover that is directly proportional to AMPK activity. This uses naive AMPK that is activated during the assay with MK-8722. The test is classed as functional. Conditions: 30 µM.

Test [4] has as its target Sialic acid-binding Ig-like lectin 9 (Homo sapiens) (UniProt Q9Y336). In words: Hs-Siglec9 ALPHAscreen SOP 20170721. Conditions: 10 µM.
Test [5] has as its system Trypanosoma cruzi. Kind of test: Trypanosoma cruzi phosphomannomutase and mannose-1-phosphate guanylyltransferase assay. The class given is functional. The conditions noted are these: 10 µM.
Test [6] addresses T2, Arginase-2, mitochondrial (Homo sapiens) (UniProt P78540).
T2 sequence (whole entry): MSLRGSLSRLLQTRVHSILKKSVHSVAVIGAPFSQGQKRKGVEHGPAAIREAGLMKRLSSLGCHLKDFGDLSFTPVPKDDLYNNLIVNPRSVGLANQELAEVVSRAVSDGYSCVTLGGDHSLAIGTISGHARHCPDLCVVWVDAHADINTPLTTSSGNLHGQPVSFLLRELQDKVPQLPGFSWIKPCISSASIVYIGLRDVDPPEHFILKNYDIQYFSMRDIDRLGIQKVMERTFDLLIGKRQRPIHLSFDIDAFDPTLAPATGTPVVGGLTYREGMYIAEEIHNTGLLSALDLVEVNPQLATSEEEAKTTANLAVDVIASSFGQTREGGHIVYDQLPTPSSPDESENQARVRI
In words: in vitro enzyme assay to detect the production of urea directly proportional to the activity of Arginase II. Note: in the data most compounds retested in dose-response had high values. The class given is functional. The conditions noted are these: 33.3 µM.

The target of test [7] is T3, Proteasome subunit beta (Trypanosoma cruzi) (UniProt O96673).
T3 sequence (whole entry): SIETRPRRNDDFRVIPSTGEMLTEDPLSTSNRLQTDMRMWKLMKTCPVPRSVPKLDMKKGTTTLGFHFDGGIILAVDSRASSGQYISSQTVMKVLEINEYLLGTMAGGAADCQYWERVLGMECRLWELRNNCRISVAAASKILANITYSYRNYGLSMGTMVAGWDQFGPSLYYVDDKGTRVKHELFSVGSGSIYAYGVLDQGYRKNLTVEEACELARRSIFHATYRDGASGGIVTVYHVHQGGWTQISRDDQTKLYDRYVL
Kind of test: Trypanosoma cruzi proteasome chymotrypsin-like activity (TcProtChymo) assay. Note: in the data most compounds retested in dose-response had high values. The test is classed as functional. The conditions noted are these: 9.37 µM.

The species named for test [8] is Homo sapiens. In words: To identify inhibition of the IFN signalling (Jak-Stat) pathway via expression of an eGFP reporter gene under the control of an IFN-stimulated response element (ISRE) containing MxA promoter. The test is classed as functional. Conditions: 30 µM. (In general: In a reporter assay the amount or activity of a reporter protein is the signal.)
Test [9] concerns the target T4, Tyrosyl-tRNA synthetase, putative (Trypanosoma cruzi (strain CL Brener)) (UniProt Q4DSP6).
T4 sequence (whole entry): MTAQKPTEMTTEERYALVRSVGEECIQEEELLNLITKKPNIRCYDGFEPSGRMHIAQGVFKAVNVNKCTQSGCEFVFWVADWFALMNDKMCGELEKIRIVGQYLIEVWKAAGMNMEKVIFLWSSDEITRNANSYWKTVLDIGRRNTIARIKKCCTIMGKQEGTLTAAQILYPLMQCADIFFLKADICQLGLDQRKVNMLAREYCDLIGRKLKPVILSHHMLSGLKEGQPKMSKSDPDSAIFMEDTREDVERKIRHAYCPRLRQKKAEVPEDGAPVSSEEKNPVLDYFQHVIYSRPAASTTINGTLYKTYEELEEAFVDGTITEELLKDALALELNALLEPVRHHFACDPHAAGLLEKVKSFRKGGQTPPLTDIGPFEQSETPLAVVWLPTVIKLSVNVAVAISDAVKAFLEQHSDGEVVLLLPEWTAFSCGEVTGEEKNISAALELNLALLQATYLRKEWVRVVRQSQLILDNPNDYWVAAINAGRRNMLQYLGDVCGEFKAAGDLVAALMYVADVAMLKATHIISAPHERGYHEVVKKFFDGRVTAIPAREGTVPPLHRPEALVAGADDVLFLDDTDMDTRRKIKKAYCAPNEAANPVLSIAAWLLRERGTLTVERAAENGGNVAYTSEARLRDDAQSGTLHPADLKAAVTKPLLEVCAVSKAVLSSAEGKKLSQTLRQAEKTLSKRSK
Kind of test: Trypanosoma cruzi tyrosyl tRNA synthetase (TcYRS) _High Tyrosine SOP. Note: in the data most compounds retested in dose-response had high values. The test is classed as functional. Conditions: 30 µM.

The target of test [10] is T4, Tyrosyl-tRNA synthetase, putative (Trypanosoma cruzi (strain CL Brener)). In words: Trypanosoma cruzi tyrosyl tRNA synthetase (TcYRS) SOP. The conditions noted are these: 30 µM. The test is classed as functional.
Test [11] deals with Chromo domain-containing protein 1 (Saccharomyces cerevisiae (strain ATCC 204508 / S288c) (Baker's yeast)) (UniProt P32657). In words: ScCHD-1 Enzyme Inhibition Assay. Note: in the data most compounds retested in dose-response had high values. The class given is functional. The conditions noted are these: 30 µM.
Sequence of Chromo domain-containing protein 1 (Saccharomyces cerevisiae (strain ATCC 204508 / S288c) (Baker's yeast)) (P32657 whole entry, the tested form may be a part): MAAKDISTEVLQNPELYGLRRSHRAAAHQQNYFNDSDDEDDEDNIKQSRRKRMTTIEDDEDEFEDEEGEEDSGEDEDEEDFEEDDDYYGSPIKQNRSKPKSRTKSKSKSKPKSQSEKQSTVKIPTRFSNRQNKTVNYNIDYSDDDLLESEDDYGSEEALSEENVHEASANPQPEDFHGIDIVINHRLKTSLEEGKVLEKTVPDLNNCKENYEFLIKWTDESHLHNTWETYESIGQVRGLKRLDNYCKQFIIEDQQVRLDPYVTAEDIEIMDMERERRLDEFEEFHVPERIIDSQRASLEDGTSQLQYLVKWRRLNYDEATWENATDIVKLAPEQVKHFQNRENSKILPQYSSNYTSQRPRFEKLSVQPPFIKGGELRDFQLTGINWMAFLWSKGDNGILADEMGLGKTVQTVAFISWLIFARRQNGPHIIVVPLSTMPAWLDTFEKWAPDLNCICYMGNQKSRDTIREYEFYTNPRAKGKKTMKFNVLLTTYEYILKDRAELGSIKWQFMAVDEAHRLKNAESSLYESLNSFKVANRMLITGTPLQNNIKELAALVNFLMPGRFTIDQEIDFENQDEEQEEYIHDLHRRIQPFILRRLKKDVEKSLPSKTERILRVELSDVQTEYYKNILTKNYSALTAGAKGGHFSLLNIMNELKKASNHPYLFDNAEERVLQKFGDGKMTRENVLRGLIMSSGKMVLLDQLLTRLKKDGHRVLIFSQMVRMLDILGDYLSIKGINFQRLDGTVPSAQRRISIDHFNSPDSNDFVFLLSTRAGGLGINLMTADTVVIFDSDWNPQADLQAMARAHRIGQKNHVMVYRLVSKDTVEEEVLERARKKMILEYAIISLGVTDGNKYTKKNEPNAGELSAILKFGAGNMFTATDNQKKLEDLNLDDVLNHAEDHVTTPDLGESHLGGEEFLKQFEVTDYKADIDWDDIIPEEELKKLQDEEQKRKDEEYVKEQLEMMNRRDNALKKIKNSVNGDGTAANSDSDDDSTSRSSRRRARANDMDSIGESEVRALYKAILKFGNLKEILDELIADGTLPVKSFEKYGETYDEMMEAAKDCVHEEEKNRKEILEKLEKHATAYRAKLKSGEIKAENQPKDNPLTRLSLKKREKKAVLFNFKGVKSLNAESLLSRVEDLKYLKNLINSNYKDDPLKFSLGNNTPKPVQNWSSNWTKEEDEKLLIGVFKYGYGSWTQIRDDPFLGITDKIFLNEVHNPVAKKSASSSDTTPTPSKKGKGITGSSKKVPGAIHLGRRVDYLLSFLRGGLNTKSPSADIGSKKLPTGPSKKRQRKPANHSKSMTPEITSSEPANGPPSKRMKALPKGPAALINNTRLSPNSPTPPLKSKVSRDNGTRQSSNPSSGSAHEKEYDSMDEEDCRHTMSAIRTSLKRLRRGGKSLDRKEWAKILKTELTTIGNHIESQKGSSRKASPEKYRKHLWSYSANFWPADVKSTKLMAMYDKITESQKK

For some of these results: Measured potencies and affinities stand elsewhere.

Sequence of Sialic acid-binding Ig-like lectin 9 (Homo sapiens) (Q9Y336 whole entry): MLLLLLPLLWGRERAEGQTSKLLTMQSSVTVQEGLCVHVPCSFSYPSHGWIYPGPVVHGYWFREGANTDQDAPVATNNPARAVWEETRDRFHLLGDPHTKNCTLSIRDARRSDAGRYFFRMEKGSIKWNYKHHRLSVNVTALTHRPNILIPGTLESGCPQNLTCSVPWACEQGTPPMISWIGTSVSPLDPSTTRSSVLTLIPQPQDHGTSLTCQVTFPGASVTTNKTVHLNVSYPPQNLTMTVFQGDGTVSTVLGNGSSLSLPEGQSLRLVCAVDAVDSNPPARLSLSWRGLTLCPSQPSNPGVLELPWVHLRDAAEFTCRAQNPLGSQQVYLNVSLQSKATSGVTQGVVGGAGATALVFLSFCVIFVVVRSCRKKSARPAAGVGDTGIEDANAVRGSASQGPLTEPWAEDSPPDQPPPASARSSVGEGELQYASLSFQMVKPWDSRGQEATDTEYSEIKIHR
Sequence of Protein translocase subunit SecA (Escherichia coli (strain K12)) (P10408 whole entry): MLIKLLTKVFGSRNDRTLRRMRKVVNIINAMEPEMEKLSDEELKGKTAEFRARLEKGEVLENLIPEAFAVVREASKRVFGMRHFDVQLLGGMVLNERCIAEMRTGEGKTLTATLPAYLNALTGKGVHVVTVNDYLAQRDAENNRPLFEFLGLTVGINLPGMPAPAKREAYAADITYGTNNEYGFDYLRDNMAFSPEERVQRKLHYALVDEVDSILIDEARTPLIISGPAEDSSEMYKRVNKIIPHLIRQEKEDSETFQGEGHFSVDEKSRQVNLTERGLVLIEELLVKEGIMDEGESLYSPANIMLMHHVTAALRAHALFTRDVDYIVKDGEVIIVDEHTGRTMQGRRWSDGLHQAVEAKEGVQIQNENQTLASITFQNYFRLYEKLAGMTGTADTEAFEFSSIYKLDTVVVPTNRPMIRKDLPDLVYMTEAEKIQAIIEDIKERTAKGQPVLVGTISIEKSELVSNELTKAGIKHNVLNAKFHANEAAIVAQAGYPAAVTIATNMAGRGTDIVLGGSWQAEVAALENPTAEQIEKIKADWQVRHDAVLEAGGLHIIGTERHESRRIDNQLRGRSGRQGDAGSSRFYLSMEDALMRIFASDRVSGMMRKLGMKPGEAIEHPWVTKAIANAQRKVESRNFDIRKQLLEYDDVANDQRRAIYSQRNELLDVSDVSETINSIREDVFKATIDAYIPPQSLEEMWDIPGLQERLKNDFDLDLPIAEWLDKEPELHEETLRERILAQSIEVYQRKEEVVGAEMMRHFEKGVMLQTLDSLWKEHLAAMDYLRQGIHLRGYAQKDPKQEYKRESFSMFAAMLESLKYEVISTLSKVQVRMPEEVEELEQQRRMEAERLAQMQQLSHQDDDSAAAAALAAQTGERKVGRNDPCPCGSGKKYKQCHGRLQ

Take `Cc1oc(C(=O)O)cc1S(=O)(=O)Nc1c(F)cccc1-n1cccn1`: the Percent Effect was -5.09% in [1]; 0% in [2]; -0.737% in test [3]; 4.46% in test [4]; 7.5% in test [5]; 0% in test [6]. The Percent Effect in test [7] was 11%; in test [8] it was 7.88%; in [9] it was 2.73%; in [10] it was 6.17%; in test [11], -3.81%.
`Cc1ccc(C(=O)N2CCO[C@H]3[C@@H](OCc4ccccn4)CC[C@@H]32)o1`: the Percent Effect is -2.21% in test [1]; 10.4% in test [2]; -8.74% in [3]; 3.45% in [4]; -4.44% in [5]; 11% in test [6]. Moreover, the Percent Effect in test [7] was 12.7%; in test [8], 11.5%; in [9], -1.06%; in [10], -8.97%; in [11] it was -6.69%.
Take `O=C(Nc1cccc(Cl)c1)c1nn(C2CCS(=O)(=O)C2)c2c1CCCC2` (stereo unspecified): the Percent Effect was -5% in test [1]; -7.89% in test [2]; 10.5% in test [3]; 6.51% in test [4]; -1.27% in test [5]; -3.55% in [6]. The Percent Effect was 12.4% in test [7]; -5.46% in test [8]; -1.06% in test [9]; 2.6% in test [10]; -5.58% in test [11].
Consider `CN(C)C(=O)N1C[C@@H]2COC[C@]2(CNS(C)(=O)=O)C1`, for which the Percent Effect in test [1] is -1.78%; in test [2] it was -2.7%; in test [3] it was 5.5%; in [4], 5.41%; in test [5], -1.27%; in test [6] it was 2.87%. Also, the Percent Effect in test [7] was 16.8%; in test [8] it was -0.0949%; in [9] it was 0%; in test [10] it was -5.13%; in test [11] it was 3.04%.
For `CC(=O)N1C[C@H](NC(=O)c2cscn2)[C@@H]2OCCC[C@@H]21`, the Percent Effect in [1] was -1.76%; in test [2], 10.8%; in [3], 2.39%; in [4], -9.14%; in test [5], -5.38%; in test [6], 7.33%. Besides, the Percent Effect in test [7] is 23.2%; in test [8], -9.35%; in test [9] it was -1.08%; in test [10], 10.3%; in [11], -0.517%.
As for `CC(C)(CO)NC(=O)C1CCC(=O)N(Cc2ccc(Cl)cc2)C1` (stereo unspecified), the Percent Effect is -3.58% in test [1]; 1.39% in test [2]; 10.2% in test [3]; 1.15% in test [4]; -1.26% in test [5]; -3.09% in test [6]. Further, the Percent Effect in [7] is 2.81%; in [8], -9.87%; in test [9], -3.16%; in test [10], 0%; in [11], 0.1%.
With `Cc1ccc(C(=O)N2CCN(CC(O)c3ccc(F)cc3)CC2)s1` (stereo unspecified), the Percent Effect in test [1] was -2.93%; in test [2] it was 7.89%; in test [3], 6.49%; in test [4], 18.1%; in [5], -0.564%; in test [6], 0.766%. Besides, the Percent Effect in test [7] is 4.34%; in test [8], 13.7%; in [9] it was 5.39%; in test [10] it was 9.76%; in test [11] it was -0.68%.
As for `CC(=O)N1CCCC1c1nccnc1Nc1cccc(C)n1` (stereo unspecified), the Percent Effect in test [1] was -1.59%; in test [2] it was -5.33%; in [3] it was 11.9%; in test [4], 5.31%; in test [5], -1.57%; in [6] it was 0.699%. Further, the Percent Effect in test [7] was 1.15%; in test [8], -9.62%; in test [9], -1.06%; in test [10] it was 1.28%; in test [11] it was 4.34%.
As to `O=C(O)[C@]12CCCN(Cc3ccccc3)C[C@H]1CN(c1ncccn1)C2`, the Percent Effect in test [1] was -4.2%; in test [2], 5.33%; in [3] it was 7.47%; in test [4], -4.2%; in test [5], 0.386%; in test [6] it was -39.2%. Besides, the Percent Effect in test [7] is 9.91%; in test [8], -24.8%; in test [9] it was 4.17%; in [10] it was 12.5%; in test [11] it was -8.27%.
With `COC(C(=O)N1CCN(c2cccc(Cl)c2)C(=O)C1)c1ccccc1` (stereo unspecified), the Percent Effect is -1.02% in test [1]; 0% in [2]; 0.72% in test [3]; 1% in [4]; -2.7% in test [5]; 3.33% in [6]. In addition, the Percent Effect in [7] was 14.7%; in test [8], 0.627%; in test [9], 3.7%; in [10] it was 9.76%; in test [11] it was -4.32%.
For `COc1ccc(CS(=O)(=O)CC(=O)NCC2CC2)cc1F`, the Percent Effect was -1.25% in test [1]; 10.5% in test [2]; 6.04% in [3]; -2.71% in test [4]; 1.66% in [5]; 5.92% in [6]. For the same compound, the Percent Effect in [7] is 15.6%; in [8], 8.09%; in test [9], 6.38%; in test [10], 18.2%; in test [11], -4.08%.
